Measurements taken from PubChem BioAssay AID1159580 (chemical genetic matrix, 2015).
“And” between values parts separate entries of the source, which are not always exact repeats. Identical values can stand only once. Out of some 5,500 compounds screened, about 2,000 (36%) were called active. Another 18% or so got no clear call; they are omitted. No stated cut-off is given here; in the data, active means normalized growth mostly below about 0.91 (no sharp cut-off); inconclusive means no clear call, values can overlap the other calls; inactive means mostly above about 0.92. This is one part of the list.

Assay: chemical genetic growth profiling, strain panel (AID 1159580);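 further: tested at 20 µM; growth read once vehicle control cultures reached saturation at 30 °C; 1 = growth at the plate median or of vehicle wells; lower values mean less growth of the strain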
Details: S. cerevisiae deletion strains, growth OD

Measured: normalized growth

COc1cc(/C=C/C(=O)O)cc(OC)c1OC
inactive: locus YAL021C, strain ccr4, active compounds read low 0.979 | locus YAL026C, strain drs2, active compounds read low 0.999 | locus YAL030W, strain snc1, active compounds read low 0.988 | locus YBL061C, strain skt5, active compounds read low 0.993 | locus YBR009C, strain hhf1, active compounds read low 1.02 | locus YBR021W, strain FUR4, active compounds read low 0.998 | locus YBR023C, strain chs3, active compounds read low 0.993 | locus YBR171W, strain sec66, active compounds read low 1 | locus YBR229C, strain ROT2, active compounds read low 1.01 | locus YBR231C, strain swc5, active compounds read low 0.941 | locus YBR279W, strain paf1, active compounds read low 0.973 | locus YCL011C, strain gbp2, active compounds read low 0.99 | locus YCL016C, strain dcc1, active compounds read low 0.994 | locus YCL029C, strain bik1, active compounds read low 1.01 | locus YCL061C, strain MRC1, active compounds read low 1 | locus YCL069W, strain vba3, active compounds read low 0.992 | locus YCR088W, strain abp1, active compounds read low 0.989 | locus YDL005C, strain med2, active compounds read low 0.979 | locus YDL035C, strain GPR1, active compounds read low 1.01 | locus YDL040C, strain nat1, active compounds read low 0.99 | locus YDL074C, strain BRE1, active compounds read low 1.02 | locus YDL101C, strain DUN1, active compounds read low 1.01 | locus YDL134C, strain PPH21, active compounds read low 1.02 | locus YDL185W, strain tfp1, active compounds read low 1.01 | locus YDL192W, strain arf1, active compounds read low 1.01 | locus YDR001C, strain nth1, active compounds read low 0.985 | locus YDR069C, strain doa4, active compounds read low 0.991 | locus YDR101C, strain arx1, active compounds read low 1.01 | locus YDR137W, strain rgp1, active compounds read low 1 | locus YDR159W, strain sac3, active compounds read low 0.986 | locus YDR162C, strain NBP2, active compounds read low 1.03 | locus YDR195W, strain ref2 0.99 | locus YDR297W, strain sur2, active compounds read low 1 | locus YDR318W, strain mcm21, active compounds read low 1.01 | locus YDR334W, strain swr1, active compounds read low 0.987 | locus YDR335W, strain msn5, active compounds read low 0.987 | locus YDR388W, active compounds read low 1.01 | locus YDR392W, strain spt3, active compounds read low 0.946 | locus YDR502C, strain sam2, active compounds read low 0.991 | locus YEL003W, strain gim4, active compounds read low 0.994 | locus YEL037C, strain rad23, active compounds read low 0.984 | locus YEL061C, strain CIN8 (second series), active compounds read low 0.99 | locus YEL061C, strain CIN8, active compounds read low 1.01 | locus YER015W, strain faa2, active compounds read low 0.975 | locus YER016W, strain bim1, active compounds read low 0.99 | locus YER110C, active compounds read low 1.03 | locus YER111C, strain swi4, active compounds read low 0.984 | locus YER155C, strain BEM2 (second series), active compounds read low 1.01 | locus YER155C, strain BEM2, active compounds read low 1.01 | locus YER167W, strain BCK2, active compounds read low 1.01 | locus YFR010W, strain ubp6, active compounds read low 0.988 | locus YGL078C, strain dbp3, active compounds read low 1.02 | locus YGL086W, strain mad1, active compounds read low 0.997 | locus YGL167C, strain pmr1, active compounds read low 0.982 | locus YGL173C, strain kem1, active compounds read low 0.985 | locus YGL227W, strain vid30, active compounds read low 0.997 | locus YGL240W, strain doc1, active compounds read low 1 | locus YGL248W, strain PDE1, active compounds read low 1.02 | locus YGL253W, strain hxk2, active compounds read low 0.993 | locus YGR078C, strain PAC10, active compounds read low 1.01 | locus YGR135W, strain pre9, active compounds read low 1.02 | locus YGR252W, strain gcn5, active compounds read low 1.02 | locus YHR013C, strain ard1, active compounds read low 0.967 | locus YHR027C, strain rpn1, active compounds read low 1 | locus YHR030C, strain SLT2, active compounds read low 1 and 1.01 | locus YHR079C, strain IRE1 (second series), active compounds read low 1.03 | locus YHR079C, strain IRE1, active compounds read low 1 | locus YHR094C, strain hxt1, active compounds read low 1.02 | locus YHR129C, strain ARP1, active compounds read low 1.01 | locus YHR142W, strain chs7, active compounds read low 0.986 | locus YHR200W, strain rpn10, active compounds read low 1.02 | locus YIL066C, strain RNR3, active compounds read low 1.01 | locus YIL073C, strain SPO22, active compounds read low 1.08 | locus YIL125W, strain kgd1, active compounds read low 1.01 | locus YIR030C, strain dcg1, active compounds read low 1.02 | locus YJL092W, strain hpr5, active compounds read low 0.991 | locus YJL095W, strain BCK1 (second series), active compounds read low 0.994 | locus YJL095W, strain BCK1, active compounds read low 1.01 and 1.03 | locus YJL115W, strain asf1, active compounds read low 0.976 | locus YJL129C, strain trk1, active compounds read low 0.971 | locus YJL134W, strain LCB3, active compounds read low 1 | locus YJL154C, strain vps35, active compounds read low 0.992 | locus YJL164C, strain tpk1, active compounds read low 0.987 | locus YJL166W, strain qcr8, active compounds read low 0.994 | locus YJL168C, strain set2, active compounds read low 1.01 | locus YJL187C, strain SWE1 (second series), active compounds read low 1.01 | locus YJL187C, strain SWE1, active compounds read low 0.991
